Source: PubChem BioAssay (National Center for Advancing Translational Sciences (NCATS))
DT40 TDP1 no CPT = qHTS for Inhibitors of human tyrosyl-DNA phosphodiesterase 1 (TDP1): qHTS in cells in absence of CPT. DT40 Tdp1-/- hTDP1 cells, no CPT, ATP luminescence, 48 h. Potency, µM (titrated, usually from 46.2 µM), inactives show top-dose activity change, negative = growth inhibition, actives largely listed as inhibitors. hit rate 15% among 420,000. AID 686978, 2013; further: nearly all actives have a fitted effect of over 55% in size
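Chicken DT40 Tdp1-/- cells stably complemented with human TDP1 were seeded at 400 cells/well with DMSO in place of 20 nM camptothecin. After compound pinning, cells grew at least 48 hr at 37 °C; viability read by CellTiter-Glo luminescence.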
TDP1 cell CPT = qHTS for Inhibitors of human tyrosyl-DNA phosphodiesterase 1 (TDP1): qHTS in cells in presence of CPT | chicken DT40 Tdp1-/-;hTDP1 cells + 20 nM CPT, ATP luminescence, 48 h | Potency, µM (series often up to 46.2 µM), for inactives: at the highest dose activity change, negative = growth inhibition, actives largely listed as inhibitors | hit rate 12% among 420,000 | AID 686979, 2013; further: nearly all actives have a fitted effect of over 55% in size
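Cell growth measured by CellTiter-Glo luminescence after a minimum 48 h, 37 C compound exposure with 20 nM CPT in Tdp1-knockout DT40 cells stably expressing hTDP1, seeded 400/well; qHTS titration format.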
TDP1 block = qHTS Assay for Inhibitors of Tyrosyl-DNA Phosphodiesterase (TDP1). Tyrosyl-DNA phosphodiesterase 1 (Homo sapiens), Q9NUW8. recombinant TDP1, AlphaScreen DNA substrate cleavage. Potency, µM (series often up to 130 µM), inactives show at the highest dose activity change, negative = inhibition, usual class: inhibitors. hit rate 0.28% among 350,000. AID 485290, 2010; further: nearly all actives have a fitted effect of over 40% in size
Target sequence (Q9NUW8 whole entry, looked up): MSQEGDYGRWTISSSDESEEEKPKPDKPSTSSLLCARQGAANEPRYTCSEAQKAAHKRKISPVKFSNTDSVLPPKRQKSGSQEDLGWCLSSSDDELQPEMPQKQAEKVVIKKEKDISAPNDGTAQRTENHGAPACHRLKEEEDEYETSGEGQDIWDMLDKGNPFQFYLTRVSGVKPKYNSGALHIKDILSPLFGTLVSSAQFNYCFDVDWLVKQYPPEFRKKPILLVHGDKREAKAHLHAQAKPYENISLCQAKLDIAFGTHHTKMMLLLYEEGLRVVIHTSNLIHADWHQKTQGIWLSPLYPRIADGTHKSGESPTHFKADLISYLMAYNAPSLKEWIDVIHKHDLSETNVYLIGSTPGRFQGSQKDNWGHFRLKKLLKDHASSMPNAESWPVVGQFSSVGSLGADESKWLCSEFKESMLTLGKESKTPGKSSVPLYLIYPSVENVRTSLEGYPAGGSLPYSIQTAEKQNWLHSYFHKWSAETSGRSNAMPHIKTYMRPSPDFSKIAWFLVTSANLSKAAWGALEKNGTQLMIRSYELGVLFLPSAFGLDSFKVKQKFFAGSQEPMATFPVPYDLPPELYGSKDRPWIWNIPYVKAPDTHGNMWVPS
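Steps: enzyme plus compound, 15 min RT; add biotin/phosphotyrosine-FITC oligonucleotide (15 nM final), react 5 min; add donor/acceptor beads (10 ug/ml final), 10 min; read AlphaScreen. Tdp1 at 1 nM final.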
VDR inhibitor = Inhibitors of the vitamin D receptor (VDR): qHTS; VDR-SRC2-3 peptide fluorescence polarization, 2 h; Potency, µM, without a hit: max response, negative = inhibition, usual class: inhibitors; AID 504847, 2011; hit rate 0.93% among 400,000
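FP read-out; VDR + SRC2-3 coactivator peptide; 23 nl compound by pintool; 2 h RT incubation; reagents held at 4 deg C, protected from light.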
PLK1 PBD inh = qHTS for Inhibitors of PLK1-PDB (polo-like kinase 1 - polo-box domain): Primary Screen; Potency, µM, inactives show max response, negative = inhibition, actives largely listed as inhibitors; hit rate 2.8% among 360,000; Plk1 PBD binding of FITC phosphopeptide, fluorescence polarization; Serine/threonine-protein kinase PLK1 (Homo sapiens), P53350; further: series mostly up to about 57 µM; nearly all actives have a fitted effect of over 65% in size
KAT2A inh = qHTS Assay for Inhibitors of GCN5L2. GCN5L2 HAT assay, ThioGlo1 CoA-SH fluorescence. Potency, µM (series often up to 58.9 µM), without a hit: at the highest dose activity change, negative = inhibition, actives largely listed as inhibitors. hit rate 0.21% among 390,000. Histone acetyltransferase KAT2A (Homo sapiens), Q92830
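Compounds, pin-transferred from DMSO stocks, meet 20nM GCN5L2 for 15 min before the reaction begins with H3(1-25) peptide (75uM) and acetyl-CoA (70uM). Thiol-reactive ThioGlo1 reports CoA release over 20 min at room temperature.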
Starred values were filed as active, the others as inactive; ? = inconclusive; . = no result given; [ ] = another dose, or the depositor's remark. Hits are enriched below; roughly 18% of the tested compounds scored in any of these assays. The call rests on the fitted dose curve; in most records, active means well fitted curve in the direction sought with a large enough effect; inconclusive means small, poorly fitted or top-dose-only effect, or another doubt; inactive means no such curve, though single readings can be large; an effect the other way counts as inactive or inconclusive. On the % scale 0 is the no-effect control and ±100 the full control effect; potency means the concentration at half of the fitted maximal effect.

SMILES	DT40 TDP1 no CPT	TDP1 cell CPT	TDP1 block	VDR inhibitor	PLK1 PBD inh	KAT2A inh
N=c1c2c(-c3ccccc3)c(-c3ccccc3)n(Cc3ccco3)c2ncn1CCO	6.5µM*	7.3µM*	3%	-15%	7%	1%
CC(=O)N1CCN(C(=O)c2cc(S(=O)(=O)N3CCN(c4ccccc4)CC3)ccc2Cl)CC1	10µM*	?	0%	-13%	-1%	2%
O=C(NC1CCN(Cc2ccccc2)C1)c1cccc(S(=O)(=O)N2CCOCC2)c1 (centres undefined)	-20%	-33%	1%	-8%	-1%	-2%
CC(=O)C1=CCC(c2ccc(Cl)cc2)N(S(=O)(=O)c2ccccc2C)C1 (centres undefined)	23µM*	29µM*	.	.	-18%	.
COCCN1C(=O)CS/C1=C(/C#N)C(=O)NCc1ccco1	1%	-4%	2%	108%	0%	-5%
CCN(CC)S(=O)(=O)c1ccc(N2CCN(c3ccccc3OC)CC2)c(N)c1	7.3µM*	9.2µM*	8%	-22%	-15%	-6%
NC1CCc2ccccc21 (centres undefined)	?	-4%	.	.	.	.
Cc1ccc2c(c1)C(N1CCN(C)CC1)=Nc1cccnc1N2	.	.	9%[56.1 µM]	1%	.	?
COc1ccc(S(=O)(=O)N(CC(=O)N2CCN(c3ccccc3OC)CC2)c2ccccc2)cc1	12µM*	21µM*	1%	3%	3%	-5%
Cc1ccc(CN(C(=O)COc2cccc([N+](=O)[O-])c2)c2ccccn2)cc1	21µM*	?	5%	13%	.	-11%
Cn1cc(C=CC(=O)O)c2nccnc21	6%	-4%	.	.	-3%	.
CCc1ccc(NC(=O)C2CCCN(S(=O)(=O)c3cccnc3)C2)cc1 (centres undefined)	?	?	8%	2%	-11%	-4%
CCOc1ccc(Nc2oc(/C=C/c3cccc(OC)c3)nc2C#N)cc1	23µM*	?	2%	1%	.	-4%
CCOc1ccc(C(C(=O)NC(C)(C)C)N(CCOC)C(=O)CCC(=O)Nc2ccccn2)cc1 (centres undefined)	2%	23%	-2%	-3%	1%	-1%
COc1ccc(-n2nc3c(N4CCCC(C(=O)NCCc5ccc(C)cc5)C4)nnc(C)c3c2C)cc1 (centres undefined)	3.7µM*	3.3µM*	3%	5%	.	-1%
COc1cccc(N2CCN(c3ncnc4c3nc3n4CCCCC3)CC2)c1	10µM*	16µM*	6%	10%	.	-15%
CN(C)CCCNc1nc2cc(-c3ccc4c(ccn4C)c3)sc2c(=O)n1C	?	21µM*	.	.	-13%	.
CCCCNC(=S)N(C)/N=C/c1ccc(OCc2ccc(C(=O)OC)cc2)c(OC)c1	15µM*	?	5%	-12%	-1%	-12%
COc1ccc(N2CCN(C(=O)CN3CCN(c4nc(-c5ccc(F)cc5)cs4)CC3)CC2)cc1	7.3µM*	5.8µM*	9%	5%	-3%	-1%
CCOC(=O)C(=CNc1ccc(N2CCCCC2)c(S(=O)(=O)Nc2ccccc2OC)c1)C(=O)OCC	5.8µM*	3.7µM*	.	?	11µM*	.
Cn1cc(S(=O)(=O)c2cccc(Cl)c2)c(=O)c2cc(F)c(N3CCN(c4ccccc4)CC3)cc21	-13%	4%	2%	19%	.	-3%
CNC(=O)CSc1nnc(-c2ccco2)n1-c1cccc(OC)c1	12%	-9%	.	19%	-11%	0%
CC(C)NC(=O)CC(=O)NN=C1CCCCC1	-1%	27%	6%	3%	-8%	-1%
Cc1c(C)c(C)c2[nH]c(-c3ccc4c(c3)OCO4)nc2c1C	18µM*	?	.	12%	-2%	?
CC1(c2ccccc2Cl)NC(=O)N(CC(=O)N2c3ccccc3NC(=O)C2(C)C)C1=O (centres undefined)	-21%	-9%	1%	-22%	-4%	1%
SMILES	DT40 TDP1 no CPT	TDP1 cell CPT	TDP1 block	VDR inhibitor	PLK1 PBD inh	KAT2A inh
Cc1cccc(-c2cnc(C(O)c3ccc(-c4ccccc4)cc3)[nH]2)c1 (centres undefined)	23µM*	23µM*	.	.	-3%	.
CC12CCC(C(=O)CC1=O)C2(C)C (centres undefined)	-2%	-16%	.	-3%	4%	.
Nc1ccn([C@@H]2O[C@H](C(=O)N[C@H](CO)Cc3ccccc3)[C@@H](O)[C@H]2O)c(=O)n1	4%	9%	.	.	-5%	.
CN[C@@H]1[C@@H](O[C@H]2O[C@H](CO)[C@@H](N)[C@H](O)[C@H]2O)O[C@H]2C[C@@H](N)[C@@H](O[C@H]3[C@H](O)[C@@H](O)[C@H](N)C[C@@H]3N)O[C@@H]2[C@@H]1O	-4%[21.1 µM]	-5%[21.1 µM]	.	.	.	.
O=c1c(-c2cccs2)nc2ccccc2n1C(c1ccccn1)c1nc2ccccc2[nH]1 (centres undefined)	15µM*	?	.	.	-1%	.
CC(C)(C)N(Cc1ccccc1)C(=O)COC(=O)CSc1ccc([N+](=O)[O-])cc1	?	?	3%	-30%	12µM*	-9%
Cc1ccccc1CSc1nc2nc(C)c(Cc3ccccc3)c(C)n2n1	16µM*	-109%	3%	5%	.	-3%
Oc1ccccc1CNc1cnc2ccccc2c1	23µM*	23µM*	6%[56.1 µM]	-1%	-10%	1%
CCc1c(-c2ccccc2)ncn1Cc1cccc(-c2ccccc2)c1	8.2µM*	8.2µM*	.	.	-2%	.
Cc1ccc(N=Cc2c(C)[nH]n(-c3nc4ccccc4[nH]3)c2=O)cc1	4.1µM*	3.3µM*	8%	5%	-1%	-6%
OC(CN1CCOCC1)c1ccc(F)cc1 (centres undefined)	-6%	5%	-1%	-24%	-11%	0%
CN1CCCC(CNC(=O)c2cnn(-c3nccc(-c4cccs4)n3)c2C2CC2)C1 (centres undefined)	-16%	-9%[9.04 µM]	.	.	.	.
